This is part of a sample that, as a whole, favours compounds with a hit. Of some 83,000 tested, about 20% had one in any assay.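 Single-dose data. Exposure time 48 hours. Values below 10 considered active.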 Unmarked numbers belong to inactive results. Active and inactive are the calls of the source.

This test relates to T-47D breast. Kind of test: NCI-60 one-dose screen, 48 h (100 = growth as untreated, 0 = no growth, -100 = all killed). The conditions noted are these: 10 µM.
With `CN1CCN(c2ccc(Nc3nc(N4CCN(S(=O)(=O)c5ccc(F)cc5)CC4)c4sccc4n3)cc2)CC1`, the growth was -62.7% (active). The same measure for `CCCCCc1ccc(S(=O)(=O)Nc2cc(-c3csc(N(C)C(C)=O)n3)ccc2N2CCN(C)CC2)cc1`: -33.4% (active). On to `CN1CCN(c2ccc(Nc3nc(NCCCNC(=O)C4CCCCC4)c4sccc4n3)cc2)CC1`, for which the growth was 36.6%. Consider `N[C@@H](CSSC[C@H](N)C(=O)Nc1ccc(OCC2CCCC2)cc1)C(=O)Nc1ccc(OCC2CCCC2)cc1`, for which the growth is -68.9% (active). `COc1ccc2nc(Cl)c(-c3cc(-c4ccccc4)nc(=O)[nH]3)cc2c1`: the growth was 37.8%.

Consider `O=C(Nc1ccc(OCc2ccccc2)cc1)Nc1ccc(Cl)c(C(F)(F)F)c1`, for which the growth is -2.54% (active).

As for `COc1ccc2[nH]c(O)c(N=NC(=O)COc3ccc(NC(=O)Nc4ccc(Cl)cc4)cc3)c2c1`, the growth was 83.8%. With `Cc1cc2c(c(O)c1Br)-c1ncoc1C(=O)[C@]1(C)CC[C@H](C(C)C)[C@H]21`, the growth was 20.6%.

Consider `CCN1CCN(c2ccc(NC(=O)Nc3ccc4c(c3F)CCN4c3ccnc(C(=O)NC)c3)cc2C(F)(F)F)CC1`, for which the growth is 105%. Under `O=C1Nc2ccc(F)cc2/C1=C/c1cccc(OCc2ccccc2)c1` stands 13.8%; under `Cc1ccc(NC(=O)c2ccc(-n3c(=O)[nH]c4ccccc4c3=O)cc2)cc1`, 80.4%; under `O=C(Nc1ccncc1)c1ccc(-n2c(=O)[nH]c3ccccc3c2=O)cc1`, 81.7%.

In the case of `Cc1ccc(-c2cc(-c3cc4ccccc4nc3Cl)[nH]c(=S)n2)cc1`, the growth is 57.3%. Regarding `O=C(c1ccc(Cl)cc1)C1[C@H](c2ccc(Br)cc2)[C@@H](c2ccccc2)NC12C(=O)Nc1ccc(Cl)cc12` (some centres not stated), the growth is 8.01% (active).

As for `O=C(O)CCCCCCCCCCN1C(=O)/C(=C/c2cnc(-c3ccc(Cl)cc3)s2)SC1=S`, the growth is 47.2%.

Regarding `CN1CCN(c2ccc(Nc3nc(N4CCN(S(=O)(=O)c5ccc(Cl)cc5)CC4)c4sccc4n3)cc2)CC1`, the growth was -34.4% (active). Consider `CN1CCN(c2ccc(C(=O)/C=C/c3cc(Br)ccc3F)cc2)CC1`, for which the growth is 59.8%. On to `O=c1nc(-c2ccccc2)cc(-c2cc3ccccc3nc2Cl)[nH]1`, for which the growth was 45.5%. Under `CC1=C2C(=C[C@@](C)(CO)[C@@H]2O)/C(=N\N)[C@](C)(O)C12CC2` stands -11.8% (active); under `O=C(c1ccc(O)cc1)C1[C@H](c2ccc(Br)cc2)[C@@H](c2ccccc2)NC12C(=O)Nc1ccc(Br)cc12` (some centres not stated), 22.2%; under `COc1ccc(C=CC(=O)c2ccc(-n3c(C)nc4c(cnn4-c4ccccc4)c3=O)cc2)cc1`, 34.7%.

On to `O=C(c1ccc(O)cc1)C1[C@H](c2ccccc2Br)[C@@H](c2ccccc2)NC12C(=O)Nc1ccc(Cl)cc12` (some centres not stated), for which the growth was 18.2%.

Consider `O=C(c1ccccc1)n1ccc(-c2cc3cc(Br)ccc3oc2=O)n1`, for which the growth is 1.35% (active). With `C#Cc1ccc(S(=O)(=O)Nc2cccc(-c3csc(NC(C)=O)n3)c2)cc1`, the growth is 42.8%. As for `O=C(N/N=C/c1ccc(-c2cccc([N+](=O)[O-])c2)o1)c1[nH]c2ccc(Br)cc2c1-c1ccccc1`, the growth is 75.9%. As to `O=C(Nc1nc2ccc([N+](=O)[O-])cc2s1)Nc1cc(Cl)ccc1I`, the growth was -25.9% (active).

In the case of `C=C(c1ccc(OC)c(N)c1)c1cc(C)nc2ccccc12`, the growth was 62.6%. On to `CNC(=O)c1cccc(N2CCc3c2ccc(NC(=O)Nc2ccc(N4CCN(C)CC4)c(C(F)(F)F)c2)c3F)c1`, for which the growth was 94.5%. `COc1ccc([C@H]2C(C(=O)c3ccc(Cl)cc3)C3(N[C@@H]2c2ccccc2)C(=O)Nc2ccc(Br)cc23)cc1` (some centres not stated): the growth is 21.2%. For `CN1CCN(Cc2ccc(C(=O)Nc3cccc(Nc4ccc5cc(O)ccc5n4)c3)cc2C(F)(F)F)CC1`, the growth is -11.7% (active). For `Brc1ccc(/C=N/Nc2ncnc3sc4c(c23)CCN(Cc2ccccc2)C4)cc1`, the growth is 91.6%.

On to `COc1ccc(C(C)=C(c2ccc(OCCCN(C)C)cc2)c2ccc(OCCCN(C)C)cc2)cc1`, for which the growth was -76.2% (active). `C=C(C)[C@@H]1CC[C@]2(C(=O)OC)CC[C@]3(C)[C@H](CC[C@@H]4[C@@]5(C)CC[C@H](N)C(C)(C)[C@@H]5CC[C@]43C)[C@@H]12`: the growth is -73.3% (active). Regarding `CS(=O)(=O)Nc1ccc(-c2ccc3c(c2)ncn3-c2ccc(NC(=O)Nc3ccc(Br)cc3)cc2)cc1`, the growth is -8.48% (active). For `CCCS(=O)(=O)c1oc(-c2ccc(F)cc2)nc1S(=O)(=O)c1ccc(F)cc1`, the growth was -67.9% (active).

Turning to `CC(C)CCSc1nc(NC2CC2)c(C#N)c(-c2ccc(C(C)C)cc2)n1`, the growth is 100%. Under `Cc1ccc(-c2nc3ccc(C(=O)N=Nc4c(O)[nH]c5ccc([N+](=O)[O-])cc45)cc3[nH]2)cc1` stands 51.8%.
